This passage reports Potency results from PubChem BioAssay AID720517 (National Center for Advancing Translational Sciences (NCATS), 2013).

Inconclusive results are not listed. Entries that show only a call come without a potency. Activity calls are given as the source filed them. Calls come from the whole dose curve; as a rule, active = well fitted activation curve with a large enough effect; inconclusive = small, poorly fitted or top-dose-only effect; inactive = flat fitted curve, though single readings scatter.

This assay is described as follows: qHTS for Inhibitors of Cell Surface uPA Generation: FP59 Counterscreen for Cherry-picked Compounds. The following applies: FP59 anthrax toxin cytotoxicity counterscreen, cells; series mostly up to 115 µM.
On to `CCn1c2ccccc2c2n[nH]c(=S)nc21`, for which the Potency entry is “inactive”.

With `COc1cc(F)ccc1S(=O)(=O)n1c(C)nc2ccccc21`, the Potency result is “inactive”.

For the compound `O=C(COc1ccc(C(=S)N2CCOCC2)cc1)N1CCOCC1`, the Potency result was “inactive”.

As for `Cc1cccc(CCNC(=O)Cc2ccc(NC3=NC4CS(=O)(=O)CC4S3)cc2)c1` (configuration not stated), the Potency result was “inactive”.

Regarding `CN(CC(=O)NCc1ccco1)CC(=O)Nc1c(Cl)cccc1Cl`, the Potency result is “inactive”.

Regarding `O=[N+]([O-])c1ccccc1C=NNC(=S)NN=Cc1ccccc1[N+](=O)[O-]`, the Potency result was “inactive”.

Turning to `Cc1cc(C)n(CCCNC(=O)c2ccc(C)o2)n1`, the Potency entry was “inactive”.

`C=CCNC(=S)NCC=C`: the Potency result was “inactive”.

Take `CC(=O)c1ccc(NC(=O)CN2CCN(c3ccccc3)CC2)cc1`: the Potency entry was “inactive”.

On to `C[C@H](O)[C@@H]1C(=O)N2CCc3ccc(-c4cccc(F)c4)cc3[C@@H]2C[C@@H]1N(C)C(=O)C(C)(C)C`, for which the Potency result was “inactive”.

With `CSCC[C@H](NC(=O)[C@H](Cc1ccccc1)n1c(=O)[nH]c2ccccc2c1=O)C(=O)N1CCC[C@@H]1C(=O)O`, the Potency result is “inactive”.

`CCOC(=O)C1(CCOc2ccccc2)CCN(Cc2ccc(O)c(OC)c2)CC1`: the Potency result is “inactive”.

Regarding `CCOc1cc(N2CCOCC2)c(OCC)cc1NC(=O)c1[nH]c(C)c(C(C)=O)c1C`, the Potency result is “inactive”.

In the case of `Cc1ccc(C)c(NC(=O)CCN2CCN(c3ccccc3F)CC2)c1`, the Potency result was “inactive”.

Regarding `Cc1cc(C)cc(NC(=O)C(OC(=O)c2ccc(O)cc2)c2ccccc2)c1` (configuration not stated), the Potency entry is “inactive”.

Regarding `COc1ccc([C@H]2CC(=O)C=C(c3ccc(CNC(=O)OC(C)(C)C)cc3)C2)cc1`, the Potency entry is “inactive”.

For the compound `CC1=CC(C)C(C[N+]2(C)CCCCC2)C(C)C1` (configuration not stated), the Potency entry was “inactive”.
